High-throughput results deposited in PubChem by National Center for Advancing Translational Sciences (NCATS).
L3MBTL1 block = qHTS Assay for the Inhibitors of L3MBTL1; actives 0.66% (n = 230,000); AlphaScreen L3MBTL1–H3K9me1 peptide binding; Lethal(3)malignant brain tumor-like protein 1 (Homo sapiens), Q9Y468; AID 485360, 2010; Potency, µM (doses to about 57.1 µM), for inactives: top-dose activity, negative = inhibition, actives largely listed as inhibitors; note: nearly all actives have a fitted effect of over 60% in size
Target sequence (Q9Y468 whole entry, looked up): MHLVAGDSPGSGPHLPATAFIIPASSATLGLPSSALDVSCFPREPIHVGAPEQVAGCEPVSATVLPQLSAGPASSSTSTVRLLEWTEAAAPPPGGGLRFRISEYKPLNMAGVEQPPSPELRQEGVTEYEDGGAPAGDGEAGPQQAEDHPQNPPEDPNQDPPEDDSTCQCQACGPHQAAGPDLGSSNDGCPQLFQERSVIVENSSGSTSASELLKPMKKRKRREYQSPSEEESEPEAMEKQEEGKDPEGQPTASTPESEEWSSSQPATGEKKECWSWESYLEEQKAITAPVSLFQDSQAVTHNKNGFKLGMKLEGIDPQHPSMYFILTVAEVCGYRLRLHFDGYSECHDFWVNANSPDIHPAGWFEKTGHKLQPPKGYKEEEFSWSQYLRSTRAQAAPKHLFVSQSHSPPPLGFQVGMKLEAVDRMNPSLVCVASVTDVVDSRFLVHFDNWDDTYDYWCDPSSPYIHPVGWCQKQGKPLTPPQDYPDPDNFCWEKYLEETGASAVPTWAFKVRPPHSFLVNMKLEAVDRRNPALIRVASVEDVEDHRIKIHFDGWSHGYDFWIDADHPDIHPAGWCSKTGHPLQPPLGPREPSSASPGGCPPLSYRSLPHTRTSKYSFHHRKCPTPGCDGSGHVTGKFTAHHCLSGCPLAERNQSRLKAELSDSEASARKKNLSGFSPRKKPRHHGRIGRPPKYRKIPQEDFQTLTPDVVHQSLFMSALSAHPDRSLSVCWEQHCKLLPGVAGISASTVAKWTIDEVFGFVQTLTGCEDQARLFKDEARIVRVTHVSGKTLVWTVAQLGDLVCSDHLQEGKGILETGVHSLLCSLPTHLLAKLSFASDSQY
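L3MBTL1 50 nM + b-AHA-H3(1-15)K9me1 75 nM, 30 min RT; compound added, 30 min RT; streptavidin donor/Ni-chelate acceptor beads 10 ug/mL each final, 30 min RT dark; AlphaScreen read.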
KDM4E inh = qHTS Assay for Inhibitors of Human Jumonji Domain Containing 2E (JMJD2E); Lysine-specific demethylase 4E (Homo sapiens), B2RXH2; JMJD2E catalytic domain, FDH-coupled NADH fluorescence (FDH is formaldehyde dehydrogenase); Potency, µM (doses to about 57.1 µM), for inactives: top-dose activity change, negative = inhibition, most hits filed as inhibitors; actives 1.6% (n = 230,000); AID 2147, 2009; active = well fitted inhibition curve with a large enough effect, not every such curve was filed as active; inconclusive = small, poorly fitted or top-dose-only effect, or another doubt; inactive = no such curve, though single readings can be large or run the other way;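 note: 0% = wells with enzyme and -100% = buffer wells without enzyme; nearly all actives have a fitted effect of over 50% in size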
BLM inh-1 = qHTS Assay for Inhibitors of Bloom's syndrome helicase (BLM); recombinant BLM DNA unwinding, fluorescence dequenching; actives 0.2% (n = 350,000); Potency, µM (titrated, usually from 56.1 µM), without a hit: at the top dose activity change, negative = inhibition, usual class: inhibitors; RecQ-like DNA helicase BLM (Homo sapiens), P54132;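 note: plate controls were vehicle for no effect and no enzyme for full effect; nearly all actives have a fitted effect of over 35% in size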
APE1 inh-1 = qHTS Assay for Inhibitors of the Human Apurinic/apyrimidinic Endonuclease 1 (APE1); DNA repair nuclease/redox regulator APEX1 (Homo sapiens), P27695; recombinant APE1, TAMRA/BHQ-2 abasic DNA cleavage fluorescence; Potency, µM (titrated, usually from 65.8 µM), for inactives: at the top dose activity change, negative = inhibition, most hits filed as inhibitors; actives 0.35% (n = 350,000); AID 2517, 2012;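 note: plate controls were vehicle for no effect and reference inhibitor for full effect; nearly all actives have a fitted effect of over 55% in size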
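Compound pre-exposure to 0.75 nM APE1, 15 min at ambient temperature. Reaction initiated with 50 nM TAMRA/BHQ-2 THF substrate, read immediately in kinetic mode, 525 nm excitation, 598 nm emission.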
RECQ1 inh-1 = qHTS Assay for Inhibitors of RecQ-Like Dna Helicase 1 (RECQ1) | ATP-dependent DNA helicase Q1 (Homo sapiens), P46063 | RECQ1 DNA unwinding, red fluorescence kinetic read | Potency, µM (top dose mostly 57.3 µM), without a hit: at the top dose activity, negative = inhibition, most hits filed as inhibitors | actives 0.54% (n = 240,000);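 note: plate controls were vehicle for no effect and no enzyme for full effect; nearly all actives have a fitted effect of over 30% in size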
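RECQ1T1 50 nM; forked duplex (20 bp + 30-nt ss tails) 200 nM, ATP 2 mM final; pH 8.0, 2 mM MgCl2, 2.5 ug/ml poly(dI-dC); 15 min compound preincubation; discontinuous kinetic read over 2 h at RT.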
RGS12 GoLoco inh = qHTS Assay for Inhibitors of RGS12 GoLoco Motif Activity (Red Fluorophore) | Guanine nucleotide-binding protein G(i) subunit alpha-1 (Homo sapiens), P63096 | Gai1:RGS12 GoLoco peptide FP, rhodamine, 10 min | Potency, µM (titrated, usually from 61.6 µM), for the others: top-dose activity, negative = inhibition, actives largely listed as inhibitors | actives 0.44% (n = 230,000) | AID 880, 2007; active = well fitted inhibition curve with a large enough effect, not every such curve was filed as active; inactive = no such curve, though single readings can be large or run the other way; note: nearly all actives have a fitted effect of over 30% in size
Endo IV inh = Counterscreen for APE1 Inhibitors: qHTS Assay for Inhibitors of Endonuclease IV; actives 4% (n = 560); Potency, µM (doses to about 27.1 µM), for inactives: at the top dose activity change, negative = inhibition, actives largely listed as inhibitors; shares compounds with APE1 inh-1; E. coli Endo IV, fluorogenic AP-site DNA cleavage;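 note: plate controls were uninhibited enzyme wells for no effect and no enzyme buffer wells for full effect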
APE1 inh-2 = Confirmation qHTS Assay for Inhibitors of the Human Apurinic/apyrimidinic Endonuclease 1 (APE1); Potency, µM (top dose mostly 57.1 µM), inactives show at the top dose activity change, negative = inhibition, hits mostly inhibitors; shares compounds with APE1 inh-1; purified APE1, fluorogenic abasic-site DNA cleavage; AID 2572, 2010; actives 44% (n = 750); note: nearly all actives have a fitted effect of over 30% in size
BLM inh-2 = qHTS Confirmation Assay for Inhibitors of Bloom's syndrome helicase (BLM); actives 40% (n = 220); BLM DNA unwinding, fluorescence quenching, biochemical; Potency, µM, for the others: max response, negative = inhibition, most hits filed as inhibitors; shares compounds with BLM inh-1;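 note: strand separation dequenches TAMRA so unwinding raises red fluorescence; series mostly up to about 69 µM; nearly all actives have a fitted effect of over 45% in size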
RECQ1 inh conf = Confirmation qHTS Assay for Inhibitors of RecQ-Like Dna Helicase 1 (RECQ1) | shares compounds with RECQ1 inh-1 | actives 28% (n = 610) | RECQ1 helicase DNA unwinding, fluorescence | Potency, µM (top dose mostly 229 µM), without a hit: top-dose activity change, negative = inhibition, most hits filed as inhibitors; note: nearly all actives have a fitted effect of over 45% in size
RECQ1 ADP FP = Counterscreen for RECQ1 Inhibitors: ADP Fluorescence Polarization Displacement Assay. Potency, µM (series often up to 228 µM), inactives show at the highest dose activity change, negative = inhibition, actives largely listed as inhibitors. AID 2711, 2010. ADP fluorescence polarization displacement counterscreen. shares compounds with RECQ1 inh-1. actives 27% (n = 530); note: nearly all actives have a fitted effect of over 45% in size
RECQ1 inh-2 = Confirmation qHTS Assay for Inhibitors of RecQ-Like Dna Helicase 1 (RECQ1) - Round 2 Cherry Picks; shares compounds with RECQ1 inh-1; recombinant RECQ1 DNA unwinding, red fluorescence; Potency, µM (series often up to 119 µM), for the others: at the highest dose activity, negative = inhibition, hits mostly inhibitors; actives 15% (n = 1,100); AID 504841, 2011; note: nearly all actives have a fitted effect of over 50% in size
Active calls of the source: *; ! = not active in a repeat; [ ] = dose if it differs, or a comment. The sample as a whole holds a higher share of hits than the screen did. Unless noted, calls come from the whole dose curve; as a rule, active = well fitted curve in the direction sought with a large enough effect; inconclusive = small, poorly fitted or top-dose-only effect, or another doubt; inactive = no such curve, though single readings can be large; an effect the other way counts as inactive or inconclusive. Unless noted, % is set by controls: 0 for no effect and ±100 for the full control effect; potency is the fitted concentration of half-maximal effect.

Results for CCn1cc(C(=O)O)c(=O)c2cc3c(cc21)OCO3 ?
L3MBTL1 block: -4%; KDM4E inh: -10%; BLM inh-1: -2%; APE1 inh-1: 2%; RECQ1 inh-1: -2%; RGS12 GoLoco inh: -11%; Endo IV inh: 3%[57.1 µM]; APE1 inh-2: -12%

How did CCC(C)NC(=O)c1c(N)n(Cc2ccc3c(c2)OCO3)c2nc3ccccc3nc12 (centres undefined) do in these assays?
L3MBTL1 block: 21%; KDM4E inh: inconclusive; BLM inh-1: inconclusive; APE1 inh-1: -10%; RECQ1 inh-1: inconclusive; RGS12 GoLoco inh: -10%; RECQ1 inh-2: -5%

What do the screens show for `CCCCn1c(N)c(C(=O)NCCN2CCOCC2)c2nc3ccccc3nc21`?
L3MBTL1 block: 15%; KDM4E inh: inconclusive; BLM inh-1: 0%; APE1 inh-1: -9%; RECQ1 inh-1: -21%; RGS12 GoLoco inh: -1%

How did CCCN1CCc2cccc3c2C1Cc1ccc(O)c(O)c1-3 (centres undefined) do in these assays?
KDM4E inh: inconclusive; APE1 inh-1: 0%; RECQ1 inh-1: -16%; RGS12 GoLoco inh: 22%; Endo IV inh: -2%[57.1 µM]; APE1 inh-2: -24%

What do the screens show for `C#CCN1C(C)=C(C(=O)CCO)[C@@H](c2cccc(-n3oo3)c2)C(C(=O)OC)=C1C`?
KDM4E inh: -3%; BLM inh-1: -8%; APE1 inh-1: 1%; RECQ1 inh-1: inactive; RGS12 GoLoco inh: 5%

Results for Cc1ccccc1-n1c(O)c(/C=N/NC(=O)c2ccncc2)c(=O)[nH]c1=O ?
L3MBTL1 block: -7%; KDM4E inh: inconclusive; BLM inh-1: -5%; APE1 inh-1: 0%; RECQ1 inh-1: -11%; RGS12 GoLoco inh: -4%

How did O=c1cc(-c2ccc(O)c(O)c2)oc2cc(O)cc(O)c12 do in these assays?
KDM4E inh: 13µM*; BLM inh-1: 35µM*!; APE1 inh-1: 5µM*; RECQ1 inh-1: 13µM*; RGS12 GoLoco inh: 5%; RECQ1 inh conf: inconclusive; RECQ1 inh-2: 3.2µM*

What do the screens show for `O=c1c(O)c(-c2ccc(O)c(O)c2)oc2cc(O)cc(O)c12`?
KDM4E inh: 14µM*; BLM inh-1: -14%; APE1 inh-1: 1.3µM*!; RECQ1 inh-1: 1.8µM*!; RGS12 GoLoco inh: -1%; Endo IV inh: -63%[57.1 µM]; APE1 inh-2: -37%; RECQ1 inh conf: inconclusive; RECQ1 ADP FP: 13µM*

How did CC(C)=C[C@H]1[C@@H](C(=O)OCc2cc3c(cc2Cl)OCO3)C1(C)C do in these assays?
RGS12 GoLoco inh: 4%[14.2 µM]

Results for NCC(O)c1cc(O)c(O)cc1F (centres undefined) ?
L3MBTL1 block: inconclusive; KDM4E inh: 14µM*; APE1 inh-1: 1.1µM*!; RECQ1 inh-1: inconclusive; RGS12 GoLoco inh: 5%; Endo IV inh: -2%[57.1 µM]; APE1 inh-2: -20%

Results for CCC12CCN(CCc3ccc([N+](=O)[O-])cc3)CC1Oc1c(O)cccc12 (centres undefined) ?
APE1 inh-1: -1%

What do the screens show for `S=c1[nH]nc(Cn2c(-c3ccccn3)nc3ccccc32)n1-c1ccc2c(c1)OCCO2`?
L3MBTL1 block: 23%; KDM4E inh: inconclusive; BLM inh-1: -2%; APE1 inh-1: -5%; RECQ1 inh-1: inactive; RGS12 GoLoco inh: -3%

Results for O=c1c2ccccc2nc(/C=C/c2cccnc2)n1Cc1ccccc1 ?
L3MBTL1 block: 6.3µM*; KDM4E inh: 7.9µM*; BLM inh-1: -6%; APE1 inh-1: inconclusive; RECQ1 inh-1: -7%; RGS12 GoLoco inh: 1%; APE1 inh-2: 28µM*

How did CC(C)CCNC(=O)c1c(N)n(CC2CCCO2)c2nc3ccccc3nc12 (centres undefined) do in these assays?
KDM4E inh: inconclusive; BLM inh-1: inconclusive; APE1 inh-1: inconclusive; RECQ1 inh-1: inconclusive; RGS12 GoLoco inh: 3%; RECQ1 inh-2: -20%
